In PubChem BioAssay AID540277 (National Center for Advancing Translational Sciences (NCATS), 2011):
The campaign covered roughly 320,000 compounds. About 55 (0.02%) were called active. Another 3% or so got no clear call; they are omitted. No stated cut-off is given here; in the data, active means potentiation above about 80%; inconclusive means between about 30% and that limit; inactive means weaker than that. For the sample, actives were picked, then their nearest neighbours and some compounds at random.

These compounds were tested against Transient receptor potential cation channel subfamily V member 1 (Homo sapiens) (UniProt Q8NER1) (assay: HTS Assay for Compounds that Act as Potentiators of the Vanilloid Receptor 1). Conditions: TRPV1-expressing cells, Fluo-8 calcium influx, capsaicin EC20 potentiation; at 8.33 µM; hits give high values.
Chain of Transient receptor potential cation channel subfamily V member 1 (Homo sapiens) (Q8NER1 whole entry, looked up): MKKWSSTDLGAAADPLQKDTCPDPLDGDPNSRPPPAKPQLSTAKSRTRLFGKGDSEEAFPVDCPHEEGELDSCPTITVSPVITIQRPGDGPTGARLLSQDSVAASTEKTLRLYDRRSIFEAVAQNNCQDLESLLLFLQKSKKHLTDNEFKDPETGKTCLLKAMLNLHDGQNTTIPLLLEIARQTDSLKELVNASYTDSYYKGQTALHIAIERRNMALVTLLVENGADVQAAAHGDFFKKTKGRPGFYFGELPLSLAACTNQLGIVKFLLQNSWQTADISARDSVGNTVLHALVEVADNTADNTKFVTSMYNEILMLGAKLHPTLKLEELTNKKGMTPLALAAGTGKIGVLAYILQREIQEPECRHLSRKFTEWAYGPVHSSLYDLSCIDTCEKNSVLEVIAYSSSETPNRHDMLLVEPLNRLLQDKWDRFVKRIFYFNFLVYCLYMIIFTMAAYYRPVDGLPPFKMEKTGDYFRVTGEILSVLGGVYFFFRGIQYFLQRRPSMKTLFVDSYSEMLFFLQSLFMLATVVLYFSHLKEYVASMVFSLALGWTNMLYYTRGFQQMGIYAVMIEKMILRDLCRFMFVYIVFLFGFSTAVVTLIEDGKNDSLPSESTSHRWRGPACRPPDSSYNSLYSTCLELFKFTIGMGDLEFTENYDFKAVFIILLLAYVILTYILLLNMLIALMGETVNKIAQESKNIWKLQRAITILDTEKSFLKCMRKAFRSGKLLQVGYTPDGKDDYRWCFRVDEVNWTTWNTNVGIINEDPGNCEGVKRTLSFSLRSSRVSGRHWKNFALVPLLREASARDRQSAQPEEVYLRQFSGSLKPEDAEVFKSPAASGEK
In short: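 Cells expressing TRPV1 were dye-loaded with Fluo-8 and read kinetically: 10 s baseline, 3 min after compound (agonist portion), then 2 min after EC20 capsaicin (allosteric enhancer portion). Calcium-bound dye fluorescence at 480/520 nm.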
Further: 0% is about no effect.

potentiation, inactive:
CC(C)c1ccc(/C=C/C(=O)NCCCN2CCOCC2)cc1 -19.8%
CCc1sc(C(=O)N2CCN(CC(=O)Nc3cccc(F)c3)CC2)cc1C -11.7%
CC(C(=O)Nc1ccc(S(=O)(=O)N2CCCC2)cc1)N(C)Cc1ccc(F)cc1 (stereo not drawn) -18.2%
O=C(NCCC1=CCCCC1)c1ccc(-n2cncn2)cc1 -28.9%
O=C(Nc1ccccc1N1CCOCC1)c1ccncc1 17.2%
CCN(CC)CCN1C(=O)C(=O)/C(=C(/O)c2cnn(-c3ccccc3)c2C)C1c1cccs1 (stereo not drawn) -0.404%
O=C(NCCc1ccc(F)cc1)c1ccc2nccnc2c1 -3.52%
O=C(N[C@@H](Cc1c[nH]c2ccccc12)C(=O)O)OCC1c2ccccc2-c2ccccc21 1.56%
COc1ccc(-c2nc3c(c(SCC(=O)Nc4ccc(C(=O)O)cc4)n2)Cc2ccccc2O3)cc1 15.9%
COc1ccc(NC(=O)CC2SC(N3CCCCC3)=NC2=O)cc1OC (stereo not drawn) 1.27%
Cc1n[nH]c(=O)c2c(NC(=O)CSc3cc(Cl)ccc3Cl)oc(C)c12 13.8%
CCOc1cc(/C=C(/C#N)c2ccc(Cl)cc2)cc(Cl)c1OCC(=O)O 12.2%
CCOC(=O)c1cc(OC(=O)c2ccccc2Cl)n(-c2ccccc2)n1 0.753%
Cc1ccsc1C(=O)NCCc1ccco1 -5.45%
CCN(c1ccccc1)S(=O)(=O)c1ccc(OCC(=O)N2CCCC2)cc1 -12.3%
O=C(Nc1ccc2c(c1)OCO2)C1CC1(Cl)Cl (stereo not drawn) -2.21%
COc1cccc(C(=O)c2sc3nc(-c4ccccc4)cc(C(F)(F)F)c3c2N)c1 -4.5%
CCc1cc(C(=O)Nc2nnc(C3CC3)s2)sc1C -13.7%
COc1ccc(OC)c(/C=C/C(=O)c2ccc3c(c2)OCO3)c1 -3.4%
COc1ccc(-c2cc(C(=O)NCCCN3CCCC3=O)c3ccccc3n2)cc1OC -7.67%
Cc1ccc(-c2nn(-c3ccccc3)cc2C(=O)NC2CCC(O)CC2)cc1 (stereo not drawn) -7.64%
CC(C)c1ccc(S(=O)(=O)N2CCN(C(C)C(=O)NC3CCCC3)CC2)cc1 (stereo not drawn) -15.2%
Cc1ccc(S(=O)(=O)Nc2nc(CN3CCOCC3)nc3sc(C)c(C)c23)cc1 21.7%
COc1ccc(CN2CCc3nc(Nc4ccccc4)ncc3C2)c(OC)c1OC 1.32%
CC(=O)Nc1ccc(Nc2cc(C)nc(Nc3ccc(NC(C)=O)cc3)n2)cc1 13.9%
Cc1ccc(NC(=O)Cc2nc(COC(=O)C(C)NS(=O)(=O)c3ccc(C)cc3)cs2)cc1 (stereo not drawn) 1.83%
O=C(CCNC(=O)c1ccc(Cl)cc1)NC1CCCc2ccccc21 (stereo not drawn) 27%
CN1CCN(C2=NCCO2)CC1 -4.44%
